Targets with a hit are over-represented here; the source holds about 8,800 in all. About 0.5% of all pairs of compound and target were hits. Unmarked numbers belong to inactive results.
What was measured:
Experiment in all cases: log2 fold change, soluble protein after heating vs DMSO (PISA); higher = thermal stabilisation; K562 lysate, 10 uM; active = over 0.2 and 3.5 SD of the protein, either way, in both replicates (recomputed)
vemurafenib = compound: CCCS(=O)(=O)Nc1ccc(F)c(C(=O)c2c[nH]c3ncc(-c4ccc(Cl)cc4)cc23)c1F [vemurafenib]
Method in brief: (§1)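 Values give the log-two fold change in thermal stability against solvent controls, from duplicates. Crude K562 extract at 1 mg/mL protein, made by dounce homogenisation in PBS pH 7.4 with 1 mM MgCl2, was treated with 10 μM compound for 30 min. After 3 min heating across 48°C-58°C, aliquots were pooled, adjusted to 0.5% NP-40 at 4°C and centrifuged at 21,000xg for 90 min. The supernatant was measured by TMTpro 16plex LC-MS/MS with channel sums equalised.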

[1] = compound: CCCS(=O)(=O)Nc1ccc(F)c(C(=O)c2c[nH]c3ncc(Cl)cc23)c1F
Method in brief: as §1

barasertib = compound: CCN(CCCOc1ccc2c(Nc3cc(CC(=O)Nc4cccc(F)c4)[nH]n3)ncnc2c1)CCOP(=O)(O)O [barasertib]
Method in brief: as §1

[2] = compound: CC[C@@H]1C(=O)N(C)c2cnc(Nc3ccc(C(=O)NC4CCN(C)CC4)cc3OC)nc2N1C1CCCC1
Method in brief: as §1

volasertib = compound: CC[C@@H]1C(=O)N(C)c2cnc(Nc3ccc(C(=O)N[C@H]4CC[C@H](N5CCN(CC6CC6)CC5)CC4)cc3OC)nc2N1C(C)C [volasertib]
Method in brief: as §1

[3] = compound: CCn1c(C(=O)N(C2CC2)C2CC2)cc2c3c(ncn3C)c(Nc3cc(C)n(C)n3)nc21
Method in brief: as §1

[4] = compound: CCn1cc(-c2ccnc3[nH]c(-c4cccc(CN(C)C)c4)cc23)c(-c2ccc(NC(=O)N(C)C)cc2)n1
Method in brief: as §1

[5] = compound: CN1CCC(CNc2ccc3ncc(-c4cccc(OC(F)(F)F)c4)n3n2)CC1
Method in brief: as §1

saracatinib = compound: CN1CCN(CCOc2cc(OC3CCOCC3)c3c(Nc4c(Cl)ccc5c4OCO5)ncnc3c2)CC1 [saracatinib]
Method in brief: as §1

sotrastaurin = compound: CN1CCN(c2nc(C3=C(c4c[nH]c5ccccc45)C(=O)NC3=O)c3ccccc3n2)CC1 [sotrastaurin]
Method in brief: as §1

alvocidib = compound: CN1CC[C@H](c2c(O)cc(O)c3c(=O)cc(-c4ccccc4Cl)oc23)[C@H](O)C1 [alvocidib]
Method in brief: as §1

Tubastatin A = compound: CN1CCc2c(c3ccccc3n2Cc2ccc(C(=O)NO)cc2)C1 [Tubastatin A]
Method in brief: as §1

[6] = compound: CNC(=O)C1=CC=CC=C1NC2=NC(=NC=C2Cl)NC3=C(C=C(C=C3)N4CCOCC4)OC
Method in brief: as §1

defactinib = compound: CNC(=O)c1ccc(Nc2ncc(C(F)(F)F)c(NCc3nccnc3N(C)S(C)(=O)=O)n2)cc1 [defactinib]
Method in brief: as §1

[7] = compound: CNc1nc(-c2ccc3c(N)n[nH]c3c2)cc(N2C[C@@H](C(=O)NC3CCCCC3)CC[C@H]2C)n1
Method in brief: as §1

encorafenib = compound: COC(=O)N[C@@H](C)CNc1nccc(-c2cn(C(C)C)nc2-c2cc(Cl)cc(NS(C)(=O)=O)c2F)n1 [encorafenib]
Method in brief: as §1

[8] = compound: COC(=O)[C@H](CCSC)NC(=O)C1=C(C=C(C=C1)NC[C@H](CS)N)C2=CC=CC=C2
Method in brief: as §1

alisertib = compound: COc1cc(Nc2ncc3c(n2)-c2ccc(Cl)cc2C(c2c(F)cccc2OC)=NC3)ccc1C(=O)O [alisertib]
Method in brief: as §1

[9] = compound: COc1cc2nc(-c3cc(F)ccc3O)nc(N[C@@H]3CNC[C@H]3C(C)(C)O)c2cc1OC
Method in brief: as §1

gefitinib = compound: COc1cc2ncnc(Nc3ccc(F)c(Cl)c3)c2cc1OCCCN1CCOCC1 [gefitinib]
Method in brief: as §1

Sequence of UniProt Q15386 (Q15386 whole entry, looked up): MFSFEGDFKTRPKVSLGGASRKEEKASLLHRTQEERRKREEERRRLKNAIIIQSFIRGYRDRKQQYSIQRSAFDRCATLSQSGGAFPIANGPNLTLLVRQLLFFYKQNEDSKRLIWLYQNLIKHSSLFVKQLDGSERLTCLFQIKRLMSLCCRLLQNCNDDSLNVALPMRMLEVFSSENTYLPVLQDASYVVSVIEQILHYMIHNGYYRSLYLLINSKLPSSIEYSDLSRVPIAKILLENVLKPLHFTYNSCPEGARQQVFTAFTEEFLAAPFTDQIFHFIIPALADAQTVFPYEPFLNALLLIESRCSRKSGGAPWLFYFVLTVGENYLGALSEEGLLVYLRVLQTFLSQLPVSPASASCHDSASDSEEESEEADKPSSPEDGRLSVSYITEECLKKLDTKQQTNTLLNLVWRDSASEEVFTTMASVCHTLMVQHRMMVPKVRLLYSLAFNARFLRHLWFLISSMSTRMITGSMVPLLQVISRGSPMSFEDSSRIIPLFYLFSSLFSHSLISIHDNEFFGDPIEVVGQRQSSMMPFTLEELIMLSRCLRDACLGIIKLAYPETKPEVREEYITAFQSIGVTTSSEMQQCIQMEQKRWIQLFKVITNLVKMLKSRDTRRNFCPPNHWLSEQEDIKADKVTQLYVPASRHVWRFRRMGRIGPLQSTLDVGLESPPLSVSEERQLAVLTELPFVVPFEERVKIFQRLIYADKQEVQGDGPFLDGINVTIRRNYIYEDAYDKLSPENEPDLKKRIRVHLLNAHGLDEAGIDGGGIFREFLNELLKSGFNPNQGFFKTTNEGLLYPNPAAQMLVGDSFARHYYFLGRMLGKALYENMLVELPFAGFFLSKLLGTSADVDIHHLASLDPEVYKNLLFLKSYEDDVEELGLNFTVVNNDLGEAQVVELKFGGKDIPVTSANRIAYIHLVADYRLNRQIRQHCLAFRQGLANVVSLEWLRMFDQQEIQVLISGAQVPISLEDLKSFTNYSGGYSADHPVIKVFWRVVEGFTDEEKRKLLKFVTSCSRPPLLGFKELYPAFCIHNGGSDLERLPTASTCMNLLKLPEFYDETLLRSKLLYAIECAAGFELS
Sequence of UniProt Q12933 (Q12933 whole entry, looked up): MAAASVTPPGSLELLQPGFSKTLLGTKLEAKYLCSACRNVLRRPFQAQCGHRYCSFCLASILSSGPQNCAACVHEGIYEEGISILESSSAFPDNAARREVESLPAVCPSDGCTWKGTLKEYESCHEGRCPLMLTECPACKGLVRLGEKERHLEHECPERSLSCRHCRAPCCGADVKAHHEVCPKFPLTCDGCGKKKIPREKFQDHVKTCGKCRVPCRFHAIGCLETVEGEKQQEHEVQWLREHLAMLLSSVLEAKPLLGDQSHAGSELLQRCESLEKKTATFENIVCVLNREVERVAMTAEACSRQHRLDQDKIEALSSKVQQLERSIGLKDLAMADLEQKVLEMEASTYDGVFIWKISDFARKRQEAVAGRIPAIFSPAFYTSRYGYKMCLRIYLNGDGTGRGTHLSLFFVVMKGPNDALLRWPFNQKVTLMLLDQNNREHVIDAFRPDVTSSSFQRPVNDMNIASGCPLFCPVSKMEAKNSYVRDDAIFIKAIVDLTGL
Sequence of UniProt Q8IWV7 (Q8IWV7 whole entry, looked up): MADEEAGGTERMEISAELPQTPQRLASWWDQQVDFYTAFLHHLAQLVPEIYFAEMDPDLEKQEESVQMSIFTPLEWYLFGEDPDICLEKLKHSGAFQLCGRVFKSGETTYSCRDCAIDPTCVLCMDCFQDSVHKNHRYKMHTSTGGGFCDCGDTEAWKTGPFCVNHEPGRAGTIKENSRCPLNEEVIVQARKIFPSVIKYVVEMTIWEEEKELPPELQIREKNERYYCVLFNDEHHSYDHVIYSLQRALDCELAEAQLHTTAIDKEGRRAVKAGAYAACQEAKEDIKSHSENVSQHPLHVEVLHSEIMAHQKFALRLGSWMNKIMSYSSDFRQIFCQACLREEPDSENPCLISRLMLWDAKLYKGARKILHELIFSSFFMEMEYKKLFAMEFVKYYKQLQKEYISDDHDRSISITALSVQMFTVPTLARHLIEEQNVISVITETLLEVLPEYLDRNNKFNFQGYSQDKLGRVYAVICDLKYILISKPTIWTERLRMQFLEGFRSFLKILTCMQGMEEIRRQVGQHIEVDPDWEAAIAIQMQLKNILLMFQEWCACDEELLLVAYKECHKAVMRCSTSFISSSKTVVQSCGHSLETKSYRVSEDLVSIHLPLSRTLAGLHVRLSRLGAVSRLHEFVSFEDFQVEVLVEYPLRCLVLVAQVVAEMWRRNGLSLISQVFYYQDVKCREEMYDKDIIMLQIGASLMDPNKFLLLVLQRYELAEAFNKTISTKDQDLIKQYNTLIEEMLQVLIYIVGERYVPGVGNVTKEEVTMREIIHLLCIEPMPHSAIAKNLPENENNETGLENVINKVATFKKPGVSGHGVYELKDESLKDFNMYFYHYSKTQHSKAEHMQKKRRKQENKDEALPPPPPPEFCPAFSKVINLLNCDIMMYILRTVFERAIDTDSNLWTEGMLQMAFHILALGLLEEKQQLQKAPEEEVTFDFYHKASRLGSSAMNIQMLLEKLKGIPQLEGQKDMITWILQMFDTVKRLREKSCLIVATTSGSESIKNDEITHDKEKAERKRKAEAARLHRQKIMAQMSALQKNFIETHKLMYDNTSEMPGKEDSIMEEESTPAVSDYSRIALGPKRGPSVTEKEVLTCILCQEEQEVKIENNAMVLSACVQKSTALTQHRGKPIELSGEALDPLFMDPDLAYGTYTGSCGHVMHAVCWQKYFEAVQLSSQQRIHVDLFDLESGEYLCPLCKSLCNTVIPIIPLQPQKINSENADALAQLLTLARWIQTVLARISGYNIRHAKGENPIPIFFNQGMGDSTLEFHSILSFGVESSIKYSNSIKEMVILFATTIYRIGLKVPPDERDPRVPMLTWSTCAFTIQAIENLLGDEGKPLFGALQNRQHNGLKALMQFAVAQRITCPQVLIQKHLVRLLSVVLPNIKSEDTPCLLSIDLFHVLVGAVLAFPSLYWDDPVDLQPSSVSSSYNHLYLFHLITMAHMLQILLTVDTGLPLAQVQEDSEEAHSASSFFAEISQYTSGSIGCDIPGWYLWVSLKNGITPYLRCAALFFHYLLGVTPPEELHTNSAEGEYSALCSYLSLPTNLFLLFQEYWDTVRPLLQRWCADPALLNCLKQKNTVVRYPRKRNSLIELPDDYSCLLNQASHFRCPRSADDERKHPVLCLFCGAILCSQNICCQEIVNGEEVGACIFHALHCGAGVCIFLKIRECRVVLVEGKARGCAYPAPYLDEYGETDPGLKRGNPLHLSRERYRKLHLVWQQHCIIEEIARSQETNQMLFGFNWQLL
Sequence of UniProt Q9H4B7 (Q9H4B7 whole entry, looked up): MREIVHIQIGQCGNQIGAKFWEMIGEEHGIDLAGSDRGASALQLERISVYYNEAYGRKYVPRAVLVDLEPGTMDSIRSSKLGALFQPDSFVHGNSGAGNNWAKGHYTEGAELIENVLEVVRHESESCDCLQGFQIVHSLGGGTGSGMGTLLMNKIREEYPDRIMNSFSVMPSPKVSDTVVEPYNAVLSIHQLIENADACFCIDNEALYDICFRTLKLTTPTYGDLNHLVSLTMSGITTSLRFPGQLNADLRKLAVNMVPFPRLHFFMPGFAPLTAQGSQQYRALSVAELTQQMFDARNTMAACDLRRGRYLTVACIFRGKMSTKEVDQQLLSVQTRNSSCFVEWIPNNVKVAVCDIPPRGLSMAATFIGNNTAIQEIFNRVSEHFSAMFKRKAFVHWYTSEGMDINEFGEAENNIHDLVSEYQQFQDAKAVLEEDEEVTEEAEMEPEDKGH
Sequence of UniProt Q12800 (Q12800 whole entry, looked up): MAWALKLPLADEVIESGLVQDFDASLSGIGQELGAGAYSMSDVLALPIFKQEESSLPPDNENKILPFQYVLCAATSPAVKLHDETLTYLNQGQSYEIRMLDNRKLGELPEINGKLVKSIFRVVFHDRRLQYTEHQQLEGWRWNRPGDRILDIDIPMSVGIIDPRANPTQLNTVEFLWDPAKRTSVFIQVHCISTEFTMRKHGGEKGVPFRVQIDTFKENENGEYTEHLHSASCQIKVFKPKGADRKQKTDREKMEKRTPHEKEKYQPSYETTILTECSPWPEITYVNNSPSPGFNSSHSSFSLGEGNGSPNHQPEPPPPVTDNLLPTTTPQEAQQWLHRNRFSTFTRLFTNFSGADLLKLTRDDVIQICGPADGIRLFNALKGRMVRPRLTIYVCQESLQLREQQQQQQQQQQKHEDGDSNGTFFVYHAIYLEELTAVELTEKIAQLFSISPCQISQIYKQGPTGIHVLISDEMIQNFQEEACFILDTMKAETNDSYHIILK
Sequence of UniProt Q969Z0 (Q969Z0 whole entry, looked up): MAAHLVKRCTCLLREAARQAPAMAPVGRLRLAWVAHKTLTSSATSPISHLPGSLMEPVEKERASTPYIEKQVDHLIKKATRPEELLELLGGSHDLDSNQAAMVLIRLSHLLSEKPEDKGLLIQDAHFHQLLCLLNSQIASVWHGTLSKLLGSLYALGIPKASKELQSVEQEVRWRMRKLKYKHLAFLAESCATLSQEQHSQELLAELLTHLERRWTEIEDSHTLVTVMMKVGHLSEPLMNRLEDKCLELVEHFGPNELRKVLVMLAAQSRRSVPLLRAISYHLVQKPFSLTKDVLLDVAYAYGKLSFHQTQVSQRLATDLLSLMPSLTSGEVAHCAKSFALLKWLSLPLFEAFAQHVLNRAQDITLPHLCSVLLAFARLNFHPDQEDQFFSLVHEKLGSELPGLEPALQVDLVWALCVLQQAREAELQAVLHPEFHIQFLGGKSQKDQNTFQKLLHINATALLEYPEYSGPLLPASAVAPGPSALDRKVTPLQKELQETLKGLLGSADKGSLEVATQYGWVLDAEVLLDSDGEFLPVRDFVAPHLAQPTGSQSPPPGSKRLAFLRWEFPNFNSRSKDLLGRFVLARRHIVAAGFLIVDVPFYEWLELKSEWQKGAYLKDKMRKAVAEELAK
Sequence of UniProt P51668 (P51668 whole entry, looked up): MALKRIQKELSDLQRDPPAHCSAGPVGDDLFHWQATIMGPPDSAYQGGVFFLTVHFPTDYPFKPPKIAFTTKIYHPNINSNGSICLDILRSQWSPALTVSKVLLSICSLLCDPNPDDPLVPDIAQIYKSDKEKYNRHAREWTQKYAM

Row | Target | log2 fold change (vemurafenib) | log2 fold change [1] | log2 fold change (barasertib) | log2 fold change [2] | log2 fold change (volasertib) | log2 fold change [3] | log2 fold change [4] | log2 fold change [5] | log2 fold change (saracatinib) | log2 fold change (sotrastaurin) | log2 fold change (alvocidib) | log2 fold change (Tubastatin A) | log2 fold change [6] | log2 fold change (defactinib) | log2 fold change [7] | log2 fold change (encorafenib) | log2 fold change [8] | log2 fold change (alisertib) | log2 fold change [9] | log2 fold change (gefitinib)
1 | TUBB1 (UniProt Q9H4B7) | -0.039 | 0.011 | 0.002 | -0.025 | -0.087 | 0.034 | 0.15 | -0.025 | -0.002 | -0.045 | 0.026 | -0.059 | 0.021 | 0.07 | -0.005 | -0.015 | 0.071 | -0.013 | -0.034 | -0.047
2 | UBR1 (UniProt Q8IWV7) | -0.018 | 0.025 | 0.054 | -0.032 | -0.07 | 0.03 | -0.046 | -0.038 | 0.019 | 0.004 | -0.018 | -0.026 | 0.009 | 0.001 | -0.03 | 0.033 | 0.055 | 0.003 | -0.007 | 0.016
3 | TBC1D8B (UniProt Q0IIM8) | -0.007 | -0.025 | 0.108 | 0.096 | 0.072 | -0.024 | -0.308 (active) | 0.192 | -0.047 | -0.042 | -0.134 | 0.051 | -0.017 | -0.057 | 0.078 | -0.032 | 0.033 | 0.11 | 0.026 | 0.008
4 | UBE3C (UniProt Q15386) | -0.001 | 0.006 | 0.016 | -0.021 | -0.073 | 0.086 | -0.075 | 0.002 | 0.04 | 0.03 | 0 | -0.084 | 0.023 | 0.033 | 0.024 | 0.076 | -0.145 | 0.022 | 0 | -0.026
5 | TFCP2 (UniProt Q12800) | 0.023 | 0.049 | 0.007 | -0.064 | -0.064 | 0.045 | -0.042 | -0.083 | 0.022 | -0.006 | 0.015 | -0.215 | 0.169 | 0.003 | 0.009 | 0.093 | 0.044 | 0.019 | -0.049 | -0.033
6 | TRIM33 isoform 2 (UniProt Q9UPN9) | -0.018 | -0.003 | 0.009 | -0.008 | -0.039 | 0.023 | -0.132 | 0.05 | 0.027 | 0.043 | -0.029 | -0.131 | 0.016 | -0.001 | -0.006 | 0.006 | 0.052 | -0.003 | 0.046 | 0.005
7 | TOX4 (UniProt O94842) | -0.019 | 0.005 | 0.017 | 0.06 | -0.027 | -0.018 | -0.235 | 0.147 | 0.041 | 0.005 | -0.16 | -0.006 | 0.027 | 0.025 | -0.022 | -0.011 | -0.082 | 0.028 | -0.013 | -0.016
8 | UBE2D1 (UniProt P51668) | -0.013 | 0.022 | 0.014 | 0.012 | -0.046 | 0.089 | 0.007 | -0.025 | 0.043 | -0.021 | 0.003 | -0.045 | 0.06 | 0.028 | -0.027 | -0.025 | -0.042 | 0.028 | -0.036 | 0.106
9 | TRMT10A (UniProt Q8TBZ6) | 0.005 | -0.025 | -0.08 | 0.118 | -0.014 | -0.005 | -0.027 | 0.029 | -0.014 | 0.006 | 0.003 | -0.008 | 0.095 | -0.01 | 0.09 | -0.031 | -0.012 | 0.015 | -0.021 | -0.004
10 | TRAF2 isoform 2 (UniProt Q12933) | -0.004 | 0.012 | 0 | 0.072 | -0.006 | 0.013 | -0.034 | -0.032 | -0.011 | -0.029 | -0.006 | -0.006 | 0.025 | -0.013 | 0.01 | 0.004 | -0.198 | 0.003 | -0.007 | -0.04
11 | TRIM56 (UniProt Q9BRZ2) | 0.026 | 0.026 | -0.039 | 0.006 | -0.029 | -0.04 | 0.227 | -0.102 | 0.031 | -0.019 | -0.013 | -0.13 | 0.067 | 0.008 | -0.059 | 0.068 | -0.21 | 0.04 | 0.001 | -0.01
12 | TXNRD2 (UniProt Q9NNW7) | -0.004 | 0.036 | -0.047 | 0.023 | -0.005 | -0.008 | -0.031 | 0.082 | 0 | -0.021 | -0.006 | 0.021 | 0.018 | 0.015 | 0.007 | 0.039 | -0.034 | 0 | 0.008 | -0.064
13 | TTF2 (UniProt Q9UNY4) | 0.008 | 0.037 | 0.027 | -0.028 | 0.022 | 0.003 | -0.003 | -0.026 | 0.025 | 0.024 | -0.018 | -0.055 | 0.05 | 0.069 | 0.005 | -0.018 | -0.01 | 0.005 | 0.056 | 0.002
14 | TBRG4 (UniProt Q969Z0) | -0.016 | 0.008 | 0.051 | -0.075 | -0.079 | 0.048 | 0.052 | -0.128 | 0.026 | 0.013 | 0.017 | -0.089 | 0.007 | 0.071 | -0.018 | 0.01 | -0.013 | 0.037 | -0.008 | -0.015
15 | TUBA4A (UniProt P68366) | 0.003 | -0.045 | 0.028 | -0.023 | -0.056 | 0.033 | -0.05 | 0.003 | -0.036 | -0.039 | 0.003 | -0.068 | 0.049 | 0.014 | -0.001 | -0.039 | 0.125 | 0.027 | 0.032 | 0.007
16 | TYW3 (UniProt Q6IPR3) | 0.024 | 0.017 | 0.017 | 0.038 | -0.002 | -0.02 | -0.218 | 0.031 | -0.031 | -0.003 | -0.033 | 0.014 | -0.007 | -0.021 | 0.061 | 0.027 | -0.064 | -0.03 | 0.019 | 0.01

From the supplement of paper PMC10849652
